Assay outcomes deposited in PubChem by National Center for Advancing Translational Sciences (NCATS).
The sample as a whole holds a higher share of hits than the screen did.
Pf Dd2 growth: Plasmodium falciparum Dd2 growth inhibition; P. falciparum Dd2 growth, SYBR Green, 72 h; Potency, µM (top dose mostly 28.9 µM), hits mostly inhibitors; 120,000 tested, 4.3% active; active means well fitted inhibition curve with a large enough effect; further: nearly all actives have a fitted effect of over 65% in size
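Readout: SYBR Green fluorescence, 485 nm excitation, 535 nm emission, after ~16 h lysis at 37C. Before that, Dd2-infected red cells (2.5% hematocrit) grew 72 h with compound, 29 uM top final concentration.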
Hits are given with their value; - = inactive; [ ] = another dose, or the depositor's remark.

SMILES	Pf Dd2 growth
O=C1COc2ccc(-c3cccc(OC(F)(F)F)c3)nc2CN1	-
CC(C)(CC(=O)O)CC(=O)N1Cc2[nH]cnc2C[C@H]1C(=O)NC1CCCCC1	-
Fc1ccccc1-c1noc(NCCc2ccc(Cl)cc2)n1	-
Cc1cc(C)cc(Nc2nc(-c3ccccc3F)no2)c1	12.6µM
CCN1c2cc(C(=O)NC3CCCCC3)ccc2C(=O)N2CCCCCC21 (stereo not given)	-
COc1ccc(CN2CCC3(CC2)C(=NC2CCCCC2)NC(=O)N3c2cccc(OC)c2)cc1	-
COCCn1cnc2ccc(OCc3ccc(Cl)cc3)nc2c1=O	11µM
CC(C)CCC(=O)N1CCN(c2nc3c(s2)CN(C)CC3)CC1	-
COc1ccc(NC(=O)N2C[C@@H]3C[C@H](C2)c2ccc(NC(=O)Nc4ccc(C(C)=O)cc4)c(=O)n2C3)cc1	-
O=C(O)CC1CCOCC1	-
CSc1ccc(C(=O)N2CCN(Cc3ccccc3)CC(O)C2)cc1 (stereo not given)	-
CCc1ccccc1NC(=O)c1ccc2c(c1)N(Cc1cc(C)ccc1C)C(=O)c1ccccc1S2(=O)=O	7.08µM
COc1ccc(S(=O)(=O)N2CC[C@H](CNC(C)=O)[C@H](N(C)C)C2)cc1	-
Cn1nc(C2CCCN2)c2c(C(=O)NCC(F)(F)F)cc(C3CC3)nc21 (stereo not given)	-
CC1=C[C@@H](CN2CCC(O)CC2)[C@H](C(C)C)C[C@H]1Cc1nnc(C(C)(C)C)o1	10µM
COc1ccc(C(=O)c2sc(Nc3ccccc3)nc2N)cc1	8.91µM
CN1CCC(N[C@H]2C[C@@H](Cc3cc(-c4ccccc4)on3)C2(C)C)CC1	4µM
O=C(Cc1ccccc1)N1CCC2(CC(c3cccnc3)=NO2)C1 (stereo not given)	-
COc1cccc(C(=O)N2CCC(C(=O)Nc3cccc(Cl)c3)CC2)c1	-
Cc1cc2c(c(=O)n(-c3ccc(F)cc3)c(=O)n2CC(=O)Nc2cc(F)ccc2F)n1C	-
COCCNC(=O)[C@H]1C[C@H](Oc2cccnc2)CN1C(=O)NCc1ccc(C)cc1	-
CCOc1ccc(C2c3[nH]c4ccccc4c3CCN2C(=O)Cc2cccc(OCC)c2OCC)cc1 (stereo not given)	11µM
O=C(c1ccc(Cl)cc1)N1CCC(N2CCCNC2=O)CC1	-
CN1CC(=O)N(C2CCC2)Cc2c1ncnc2N1CCCC1	-
O=C(NC1CCCN(CCc2ccccc2)C1)c1ccccc1-c1ncn[nH]1 (stereo not given)	-
SMILES	Pf Dd2 growth
Cc1nc2cccnc2n1CC1CCCN(S(=O)(=O)c2cccc(Br)c2)C1 (stereo not given)	6.3µM
CN(C(=O)CN1C(=O)C(c2ccccc2)=NC12CCCC2)c1ccccc1	-
COc1ccc(-c2nn(-c3ccccc3C)cc2CN2CCCOCC2)cc1F	-
CCOc1ccc(-c2nnc(SCC(=O)NC(C)CC)nc2-c2ccc(OCC)c(OC)c2)cc1OC (stereo not given)	-
CC(C)(C)c1ccnc(N[C@H]2CO[C@H]3[C@@H]2OC[C@@H]3NC(=O)NCc2ccccc2)n1	5.01µM
COc1ccc(OCc2nc3c(n2Cc2ccccc2)C(=O)N(CC2CC2)CCN3)cc1OC	-
CCOC(=O)C1(Cc2ccc(Cl)cc2)CCN(C(=O)CC2=CCCCC2)CC1	-
CCOC(=O)C1(Cc2ccccc2C(F)(F)F)CCN(C(=O)c2ccc[n+]([O-])c2)CC1	-
Cc1cccc(C)c1NC(=O)c1nc(S(C)(=O)=O)ncc1N(Cc1ccc(F)cc1)Cc1ccco1	-
CN1CCC(C2CCN(C(=O)NC3CCCC3)C2)CC1 (stereo not given)	-
Cc1ccc(OCC(=O)c2ccc3c(c2)N(CCCC(=O)N2CCOCC2)C(=O)CO3)cc1C	-
COCc1cc(C[C@@H]2C[C@H](NC3CCOCC3)C2(C)C)no1	-
CC(C)CC(=O)NCCc1noc(C2CC2)n1	-
Cc1ccc(OCC(=O)N2CCC(c3noc(-c4ccncc4)n3)C2)cc1 (stereo not given)	-[5.79 µM]
COc1ccc(NC(=O)c2cccn2-c2nnc(N3CCCCC3)s2)cc1Cl	-
COCCOc1ccc(C(=O)N[C@@H]2CN(C3CCN(C)CC3)CCC[C@H]2O)cc1	-
O=C(NC1CCCCC1)N[C@H]1CCN2C(=O)c3ccc(Cl)cc3NC(=O)[C@H]12	-
CC1CN(C(=O)N2CCC(C(=O)NCCC3=CCCCC3)CC2)c2ccccc2O1 (stereo not given)	-
CCOc1ccccc1NC(=O)c1c(NCc2ccc(C)o2)sc2c1CCC(C)C2 (stereo not given)	-
Cc1ccc(NC(=O)CN2C(=O)NC(c3ccccc3Cl)C3=C2COC3=O)cc1 (stereo not given)	-
CN(Cc1cnccn1)C(=O)CC(c1ccccc1)c1ccccc1Cl (stereo not given)	-
CC1=C[C@@H](CN(C)CCO)[C@H](C(C)C)C[C@H]1Cc1nnc(-c2ccc(C)cc2)o1	10µM
O=C(Nc1ccc(N2CCC(NCC(c3ccncc3)N3CCOCC3)CC2)cc1)C1CCCC1 (stereo not given)	-
Cc1noc(-c2ccc3c(c2)OCO3)c1C(=O)NCCSCc1ccccc1	-
O=C(NCc1cccs1)C1CCc2nc(N3CCN(C(=O)C4CCC4)CC3)sc2C1 (stereo not given)	5µM
SMILES	Pf Dd2 growth
O=C(c1ccc(F)c(F)c1)N1CCN(C(=O)c2nnn3c2COC(c2ccccc2)C3)CC1 (stereo not given)	-
CCn1ccnc1CN1CCC(Oc2ccccc2OC)(C(=O)O)CC1	-
COc1ccccc1-c1cc(C(=O)NCCc2ccc(Cl)cc2)c2cnn(C)c2n1	-
CCCC(=O)N1Cc2ccccc2CC2(CCN(Cc3ccc(NC(C)=O)cc3)C2)C1 (stereo not given)	-
O=C1NCCOCCCN(C(=O)C2CCCC2)[C@H]2CCCC[C@@H]12	-
Cc1cc(C)cc(NC(=O)c2nnn(Cc3cccc(Br)c3)c2N)c1	-
c1ccc(COc2ccc(CN3CCSCC3)cc2)nc1	-
CCSC1=NC2(CCN(C(=O)NC3CCCCC3)CC2)N=C1c1ccc(OC)cc1	7.08µM
CN(C(=O)CSc1nnc(-c2ccc([N+](=O)[O-])cc2)o1)C1CCCCC1	-
COC(=O)c1ccc(NC(=O)c2c(NCc3ccc(C)o3)sc3c2CCCC3)cc1	10µM
CCc1cc(N2CCC(Cc3nncn3C)CC2)nc(N2CCOCC2)n1	-
O=C1CC(c2ccccc2)N(C(=O)CNC(=O)C2CC2)CCCCCCN1 (stereo not given)	-
Cc1occc1C(=O)N1CCC2(CCCN(CC3CCCCC3)C2=O)C1 (stereo not given)	-
COc1ccccc1NC(=O)c1c(NC(=O)c2ccccc2F)sc2c1CCC2	-
COc1ncc(-c2cc3c(nc2OC)nc(CCc2ccccc2)n3C)cn1	7.9µM
COCCn1ncc(N2CCCC(CC(=O)N(C)CCc3ccccn3)C2)cc1=O (stereo not given)	-
O=C(N1CCC(Cc2nc(C3CCOCC3)no2)CC1)C1(c2ccccc2)CC1	-
